Experimental data as given in PubChem BioAssay AID1159580 (chemical genetic matrix, 2015).
Screen size: about 5,500 compounds; about 2,000 (36%) were called active. Roughly 18% stayed inconclusive and do not appear here. Rule as the data show it: active = normalized growth mostly below about 0.91 (no sharp cut-off); inconclusive = no clear call, values can overlap the other calls; inactive = mostly above about 0.92. The list shows a part of the results.

Test: chemical genetic growth profiling, strain panel (AID 1159580);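 also: tested at 20 µM; growth read once vehicle control cultures reached saturation at 30 °C; 1 = growth at the plate median or of vehicle wells; lower values mean less growth of the strain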
Settings: growth OD

Measured: normalized growth

CC(N)CCCC(C)(C)O (centres undefined)
inactive: S. cerevisiae deletion strains, locus YJR066W, strain TOR1, hits give low values 1.01 | S. cerevisiae deletion strains, locus YKL009W, strain mrt4, hits give low values 0.985 | S. cerevisiae deletion strains, locus YKL068W, hits give low values 0.995 | S. cerevisiae deletion strains, locus YKL085W, strain MDH1 (second series), hits give low values 0.995 | S. cerevisiae deletion strains, locus YKL085W, strain MDH1, hits give low values 0.995 | S. cerevisiae deletion strains, locus YKL160W, strain elf1, hits give low values 0.991 | S. cerevisiae deletion strains, locus YKL190W, strain CNB1, hits give low values 0.995 | S. cerevisiae deletion strains, locus YKR001C, strain vps1, hits give low values 0.99 | S. cerevisiae deletion strains, locus YKR026C, strain gcn3, hits give low values 0.956 | S. cerevisiae deletion strains, locus YKR091W, strain srl3, hits give low values 0.977 | S. cerevisiae deletion strains, locus YLL001W, strain dnm1, hits give low values 0.974 | S. cerevisiae deletion strains, locus YLL026W, hits give low values 0.979 | S. cerevisiae deletion strains, locus YLL041C, strain sdh2, hits give low values 0.968 | S. cerevisiae deletion strains, locus YLR027C, strain aat2, hits give low values 0.99 | S. cerevisiae deletion strains, locus YLR039C, strain RIC1, hits give low values 1.01 | S. cerevisiae deletion strains, locus YLR058C, strain SHM2, hits give low values 1.01 | S. cerevisiae deletion strains, locus YLR102C, strain apc9, hits give low values 1.01 | S. cerevisiae deletion strains, locus YLR113W, strain HOG1, hits give low values 0.988 | S. cerevisiae deletion strains, locus YLR221C, strain rsa3, hits give low values 0.982 | S. cerevisiae deletion strains, locus YLR258W, strain gsy2, hits give low values 0.982 | S. cerevisiae deletion strains, locus YLR262C, strain YPT6 (second series), hits give low values 0.995 | S. cerevisiae deletion strains, locus YLR262C, strain YPT6, hits give low values 1.03 | S. cerevisiae deletion strains, locus YLR268W, strain sec22, hits give low values 0.999 | S. cerevisiae deletion strains, locus YLR320W, strain mms22, hits give low values 1.01 | S. cerevisiae deletion strains, locus YLR330W, strain CHS5, hits give low values 1.01 | S. cerevisiae deletion strains, locus YLR342W, strain FKS1 (second series), hits give low values 1.04 | S. cerevisiae deletion strains, locus YLR342W, strain FKS1, hits give low values 0.982 | S. cerevisiae deletion strains, locus YLR357W, strain rsc2, hits give low values 0.981 | S. cerevisiae deletion strains, locus YLR370C, strain arc18, hits give low values 0.988 | S. cerevisiae deletion strains, locus YLR371W, strain rom2, hits give low values 0.991 | S. cerevisiae deletion strains, locus YLR384C, strain iki3, hits give low values 0.985 | S. cerevisiae deletion strains, locus YLR418C, strain cdc73, hits give low values 1.05 | S. cerevisiae deletion strains, locus YML016C, strain PPZ1, hits give low values 1 | S. cerevisiae deletion strains, locus YML032C, strain rad52, hits give low values 0.986 | S. cerevisiae deletion strains, locus YML120C, strain ndi1, hits give low values 0.981 | S. cerevisiae deletion strains, locus YML124C, strain tub3, hits give low values 1.01 | S. cerevisiae deletion strains, locus YMR058W, strain fet3, hits give low values 0.974 | S. cerevisiae deletion strains, locus YMR078C, strain ctf18, hits give low values 1.01 | S. cerevisiae deletion strains, locus YMR125W, strain sto1, hits give low values 0.957 | S. cerevisiae deletion strains, locus YMR129W, hits give low values 0.978 | S. cerevisiae deletion strains, locus YMR205C, strain PFK2, hits give low values 1.01 | S. cerevisiae deletion strains, locus YMR223W, strain ubp8, hits give low values 1.02 | S. cerevisiae deletion strains, locus YMR231W, strain pep5, hits give low values 0.983 | S. cerevisiae deletion strains, locus YMR263W, strain SAP30, hits give low values 0.984 | S. cerevisiae deletion strains, locus YMR307W, strain GAS1, hits give low values 1.06 | S. cerevisiae deletion strains, locus YNL067W, strain RPL9B, hits give low values 0.973 | S. cerevisiae deletion strains, locus YNL071W, strain lat1, hits give low values 0.987 | S. cerevisiae deletion strains, locus YNL183C, strain NPR1, hits give low values 1.03 | S. cerevisiae deletion strains, locus YNL209W, strain ssb2, hits give low values 0.976 | S. cerevisiae deletion strains, locus YNL233W, strain BNI4, hits give low values 0.97 | S. cerevisiae deletion strains, locus YNL248C, strain rpa49, hits give low values 0.965 | S. cerevisiae deletion strains, locus YNL250W, strain rad50, hits give low values 0.996 | S. cerevisiae deletion strains, locus YNL271C, strain bni1, hits give low values 1.01 | S. cerevisiae deletion strains, locus YNL298W, strain CLA4, hits give low values 0.999 | S. cerevisiae deletion strains, locus YNL307C, strain MCK1, hits give low values 1.01 | S. cerevisiae deletion strains, locus YNL322C, strain KRE1 (second series), hits give low values 0.972 | S. cerevisiae deletion strains, locus YNR049C, strain mso1, hits give low values 0.965 | S. cerevisiae deletion strains, locus YNR052C, strain pop2, hits give low values 1 | S. cerevisiae deletion strains, locus YOL006C, strain TOP1, hits give low values 0.947 | S. cerevisiae deletion strains, locus YOL012C, strain htz1 0.693 | S. cerevisiae deletion strains, locus YOL147C, strain pex11, hits give low values 1 | S. cerevisiae deletion strains, locus YOR001W, strain rrp6, hits give low values 0.961 | S. cerevisiae deletion strains, locus YOR061W, strain CKA2, hits give low values 1 | S. cerevisiae deletion strains, locus YOR069W, strain VPS5, hits give low values 1.01 | S. cerevisiae deletion strains, locus YOR070C, strain gyp1, hits give low values 0.992 | S. cerevisiae deletion strains, locus YOR080W, strain dia2, hits give low values 0.98 | S. cerevisiae deletion strains, locus YOR083W, strain WHI5, hits give low values 0.979 | S. cerevisiae deletion strains, locus YOR106W, strain vam3, hits give low values 0.978 | S. cerevisiae deletion strains, locus YOR136W, strain idh2, hits give low values 0.991 | S. cerevisiae deletion strains, locus YOR144C, strain elg1, hits give low values 0.995 | S. cerevisiae deletion strains, locus YOR184W, strain ser1, hits give low values 0.999 | S. cerevisiae deletion strains, locus YOR231W, strain MKK1, hits give low values 1.03 | S. cerevisiae deletion strains, locus YOR265W, strain rbl2, hits give low values 0.982 | S. cerevisiae deletion strains, locus YOR270C, strain vph1, hits give low values 0.989 | S. cerevisiae deletion strains, locus YOR290C, strain snf2, hits give low values 0.94 | S. cerevisiae deletion strains, locus YOR316C, strain cot1, hits give low values 1 | S. cerevisiae deletion strains, locus YPL051W, strain arl3, hits give low values 0.979 | S. cerevisiae deletion strains, locus YPL055C, strain LGE1, hits give low values 0.915 | S. cerevisiae deletion strains, locus YPL078C, strain atp4, hits give low values 0.975 | S. cerevisiae deletion strains, locus YPL106C, strain sse1, hits give low values 0.951 | S. cerevisiae deletion strains, locus YPL240C, strain hsp82, hits give low values 0.966 | S. cerevisiae deletion strains, locus YPL241C, strain CIN2, hits give low values 1 | S. cerevisiae deletion strains, locus YPL256C, strain CLN2, hits give low values 1.1 | S. cerevisiae deletion strains, locus YPR119W, strain clb2, hits give low values 0.997 | S. cerevisiae deletion strains, locus YPR141C, strain kar3, hits give low values 1 | S. cerevisiae deletion strains, locus YPR163C, strain tif3, hits give low values 1 | S. cerevisiae deletion strains, locus YPR167C, strain met16, hits give low values 1.01 | S. cerevisiae deletion strains, strain wtn01, hits give low values 1 | S. cerevisiae strains, strain wild type, hits give low values 1
